The record followed here is PubChem BioAssay.

The source made the active and inactive calls.

Experiment [1] has as its system Human papillomavirus type 1a protein E7 (residues 44-93). The experiment in a line: small molecules binding HPV E7 44-93 – biochemical, small-molecule microarray, residues 44-93, 635 nm fluorescence, primary screen (AID 1108).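 Further: E7 fragment applied at 1 µg/mL in TBST for 1 h at 4 C; score combines spot fluorescence with its signal to noise ratio.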 Particulars: fluorescence 635 nm, higher = more signal.
Experiment [2] in a line: hepatitis C replication reporter changes, two-sided – Huh7 cells, luciferase reporter, HCV replication inhibitor project, primary screen (AID 1109).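 Further: huh7 hepatoma cells harbouring a luciferase neomycin HCV replicon reporter; luciferase luminescence as measure of HCV replicon replication; test concentration not given here.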 Particulars: Huh7 HCV replicon luciferase reporter, 48 h; higher = more signal.
Experiment [3] concerns the target Left-right determination factor 2 (Homo sapiens) (UniProt O00292). The experiment can be described thus: small molecules binding LEFTY2 protein – biochemical, small-molecule microarray, 635 nm fluorescence scan, primary screen (AID 1110). The settings on record: higher = more signal.
For experiment [4], the target named is Calmodulin-1 (Homo sapiens) (UniProt P0DP23). The experiment in a line: small molecules binding calmodulin-1 with EGTA – biochemical, small-molecule microarray, Cy5-labelled CALM1, profiling panel (AID 1111).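 Further: labelled calmodulin applied in Tris saline Tween buffer holding calcium plus EGTA and DTT.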 The settings on record: Cy5-CALM1 binding fluorescence, higher = more signal.
The target is the same in experiment [5]. The experiment in a line: small molecules binding Ca-loaded calmodulin-1 – biochemical, small-molecule microarray, Cy5-labelled CALM1, plus calcium, artefact control for SMM control-protein annotation, profiling panel (AID 1112).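 Further: score merges spot fluorescence with signal to noise from triplicate slides.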 Particulars: Cy5-CALM1 binding fluorescence, higher = more signal.
A short description of experiment [6]: probe aWnt5a binding to arrayed compounds – biochemical, biotinylated probe, 635/667 nm fluorescence, primary screen (AID 1113).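 Further: score merges 667 nm fluorescence intensity with signal-to-noise per printed feature.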 The settings on record: small-molecule microarray, higher = more signal.
Experiment [7] in a line: probe aShh binding to arrayed compounds – biochemical, biotinylated probe, 635/667 nm fluorescence, primary screen (AID 1114).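 Further: probe is biotin-labelled aShh protein from a stem cell growth factor screen; measures binding of labelled protein to compounds printed on the slide; score merges feature fluorescence at 667 nm with signal-to-noise.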 The settings on record: small-molecule microarray, higher = more signal.
Experiment [8] can be described thus: probe aNog binding to arrayed compounds – biochemical, biotinylated probe, 635/667 nm fluorescence, primary screen (AID 1115).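 Further: probe is biotinylated aNog protein used at 0.15 µg/mL for 1 h at 4 C; z-score combines 667 nm fluorescence of each spot with its signal to noise.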 Particulars: small-molecule microarray, higher = more signal.
In experiment [9] the target is Torsin-1A-interacting protein 1 (Homo sapiens) (UniProt Q5JTV8). The experiment in a line: compound microarray binding of lysate hLAP1 – cell lysate, small-molecule microarray, COS7 lysate, 635/667 nm fluorescence, primary screen (AID 1116). The settings on record: 635 nm fluorescence, higher = more signal.
Sequence of Torsin-1A-interacting protein 1 (Homo sapiens) (Q5JTV8 whole entry, looked up): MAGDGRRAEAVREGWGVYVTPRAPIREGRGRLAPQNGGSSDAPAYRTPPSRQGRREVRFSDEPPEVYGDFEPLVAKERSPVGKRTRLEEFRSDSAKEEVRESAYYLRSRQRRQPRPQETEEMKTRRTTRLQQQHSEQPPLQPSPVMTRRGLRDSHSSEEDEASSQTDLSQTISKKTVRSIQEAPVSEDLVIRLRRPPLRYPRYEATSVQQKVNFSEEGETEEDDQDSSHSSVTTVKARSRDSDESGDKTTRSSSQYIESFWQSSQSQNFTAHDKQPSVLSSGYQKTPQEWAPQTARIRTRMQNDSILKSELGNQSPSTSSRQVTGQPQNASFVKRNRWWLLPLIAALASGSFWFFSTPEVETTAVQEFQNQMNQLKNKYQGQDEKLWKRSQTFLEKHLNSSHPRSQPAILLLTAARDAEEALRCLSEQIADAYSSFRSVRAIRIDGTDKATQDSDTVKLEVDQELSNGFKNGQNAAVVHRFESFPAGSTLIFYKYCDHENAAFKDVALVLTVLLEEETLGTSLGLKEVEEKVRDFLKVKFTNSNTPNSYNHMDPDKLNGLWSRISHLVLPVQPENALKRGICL
The target of experiment [10] is Alpha-bungarotoxin (Bungarus multicinctus) (UniProt P60615). The experiment can be described thus: compounds binding labelled alpha-BTX control protein – biochemical, small-molecule microarray, Alexa647 label, 635/667 nm fluorescence, artefact control for SMM control protein annotation, profiling panel (AID 1117). The settings on record: alpha-BTX-A647 binding fluorescence, higher = more signal.
Sequence of Alpha-bungarotoxin (Bungarus multicinctus) (P60615 whole entry, looked up): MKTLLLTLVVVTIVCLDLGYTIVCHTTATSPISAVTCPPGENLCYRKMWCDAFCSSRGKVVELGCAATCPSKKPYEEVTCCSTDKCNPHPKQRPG

Experiment [11] deals with Albumin (Bos taurus) (UniProt P02769). The experiment can be described thus: compounds binding labelled BSA control protein – biochemical, small-molecule microarray, Alexa647 label, 635/667 nm fluorescence, artefact control for SMM control protein annotation, profiling panel (AID 1118).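 Further: score merges 667 nm emission intensity and signal-to-noise per printed compound spot.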 Particulars: BSA-A647 binding, fluorescence 635 nm, higher = more signal.
Sequence of Albumin (Bos taurus) (P02769 whole entry, looked up): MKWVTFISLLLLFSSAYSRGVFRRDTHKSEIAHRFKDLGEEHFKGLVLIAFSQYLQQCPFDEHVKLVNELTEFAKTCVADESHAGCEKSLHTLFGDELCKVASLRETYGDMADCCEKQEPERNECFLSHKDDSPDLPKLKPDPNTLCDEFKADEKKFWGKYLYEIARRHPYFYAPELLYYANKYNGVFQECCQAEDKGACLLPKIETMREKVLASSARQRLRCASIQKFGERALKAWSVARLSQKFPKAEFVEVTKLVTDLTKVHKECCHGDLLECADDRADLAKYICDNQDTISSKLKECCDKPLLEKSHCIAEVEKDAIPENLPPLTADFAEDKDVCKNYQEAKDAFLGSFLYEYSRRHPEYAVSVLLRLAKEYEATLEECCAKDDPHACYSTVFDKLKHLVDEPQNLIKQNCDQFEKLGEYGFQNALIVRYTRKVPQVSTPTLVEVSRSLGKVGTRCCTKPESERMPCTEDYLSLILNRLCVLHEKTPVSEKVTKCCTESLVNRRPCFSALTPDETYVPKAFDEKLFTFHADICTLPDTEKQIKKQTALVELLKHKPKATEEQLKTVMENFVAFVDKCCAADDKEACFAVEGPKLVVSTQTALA
A short description of experiment [12]: probe aXIP binding to arrayed compounds – biochemical, NeuroSMM set, 635/667 nm fluorescence, primary screen (AID 1119).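 Further: probe is the protein aXip251-270 applied at 1 µg/mL to compound-printed slides; binding of probe to printed compounds measured as 667 nm fluorescence plus signal to noise.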 Particulars: small-molecule microarray, higher = more signal, called active from +8 up or from −8 down.
Experiment [13] in a line: probe aNOTCH3 binding on compound microarray – biochemical, small-molecule microarray, 635/667 nm fluorescence, primary screen (AID 1120).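 Further: probe is a biotin-tagged antibody raised against NOTCH3 rather than NOTCH3 protein; score merges spot fluorescence near 667 nm with spot signal to noise.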 The settings on record: higher = more signal.
Experiment [14] is described as follows: probe aNOTCH2 binding on compound microarray – biochemical, small-molecule microarray, 635/667 nm fluorescence, primary screen (AID 1121).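 Further: score merges feature fluorescence read at 667 nm with its signal to noise.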 Particulars: higher = more signal.
For experiment [15], the target named is Carbonic anhydrase 2 (Homo sapiens) (UniProt P00918). The experiment in a line: compounds binding carbonic anhydrase 2 – biochemical, small-molecule microarray, Alexa647-labelled CAII, profiling panel (AID 1122). Particulars: CAII-A647 binding fluorescence, higher = more signal.
The nature of experiment [16]: COS7 lysate on small-molecule microarray, probe aHis, 635 nm (AID 1123).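 Further: z-score combines 667nm fluorescence intensity with signal-to-noise per printed compound spot.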 The settings on record: COS7 cell lysate, fluorescence, higher = more signal.
A short description of experiment [17]: probe aLAP1 signal on lysate-treated microarray – cell lysate, small-molecule microarray, COS7 lysate, primary screen (AID 1124).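 Further: lysate comes from COS7 cells expressing LAP1 and is applied at 0.3 µg/mL; score merges spot fluorescence near 667 nm with signal-to-noise over triplicate slides.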 Particulars: probe aLAP1, fluorescence, higher = more signal.
Experiment [18] relates to Sam68 (KHDRBS1). The experiment in a line: compounds binding KHDRBS1 protein – biochemical, small-molecule microarray, 635 nm fluorescence, primary screen (AID 1125).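 Further: score merges 667 nm channel intensity with signal to noise over triplicate slides.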 The settings on record: higher = more signal.
The subject of experiment [19] is Chordin-like protein 2 (CHRDL2). The experiment can be described thus: compounds binding chordin-like 2 – biochemical, small-molecule microarray, 635 nm fluorescence, primary screen (AID 1126).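 Further: printed compound slides probed with Chrdl2 protein at 4 µg/mL for 1 h at 4 C; score merges 667 nm emission intensity with signal to noise over three replicate slides.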 Particulars: fluorescence 635 nm, higher = more signal.
Experiment [20] concerns the target Concanavalin-A (Canavalia ensiformis) (UniProt P02866). The experiment in a line: compounds binding concanavalin A lectin – biochemical, small-molecule microarray, Alexa647 label, 635 nm, artefact control for SMM control protein annotation, primary screen (AID 1127).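 Further: z combines 667 nm emission intensity with signal-to-noise across three replicate slides.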 The settings on record: ConA-A647 binding fluorescence, higher = more signal.

Sequence of Left-right determination factor 2 (Homo sapiens) (O00292 whole entry, looked up): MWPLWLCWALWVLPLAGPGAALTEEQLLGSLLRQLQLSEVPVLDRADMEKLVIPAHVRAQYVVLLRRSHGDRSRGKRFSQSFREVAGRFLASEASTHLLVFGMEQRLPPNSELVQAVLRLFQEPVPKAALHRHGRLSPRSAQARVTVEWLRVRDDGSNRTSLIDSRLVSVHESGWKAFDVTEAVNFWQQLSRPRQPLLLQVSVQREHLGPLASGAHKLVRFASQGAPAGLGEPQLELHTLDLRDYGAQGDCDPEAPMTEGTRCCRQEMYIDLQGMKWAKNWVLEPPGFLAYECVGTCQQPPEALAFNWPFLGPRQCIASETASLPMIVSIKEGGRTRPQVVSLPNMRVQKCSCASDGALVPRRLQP
Sequence of Concanavalin-A (Canavalia ensiformis) (P02866 whole entry, looked up): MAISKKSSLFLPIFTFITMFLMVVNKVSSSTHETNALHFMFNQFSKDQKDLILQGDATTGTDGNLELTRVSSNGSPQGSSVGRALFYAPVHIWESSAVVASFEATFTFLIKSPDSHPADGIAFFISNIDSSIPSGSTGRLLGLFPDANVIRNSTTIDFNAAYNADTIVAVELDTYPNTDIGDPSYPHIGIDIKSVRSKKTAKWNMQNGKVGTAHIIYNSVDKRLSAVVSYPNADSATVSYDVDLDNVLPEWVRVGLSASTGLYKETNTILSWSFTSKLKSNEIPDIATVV

As to `COc1ccc(CCNC(=O)[C@@]2(c3ccc([N+](=O)[O-])cc3)CC(=O)N(C(C)C)[C@@H]2c2ccc(CO)cc2)cc1`, the composite z-score in [1] is 0.0008; in [3], -1.6; in experiment [4], -0.63; in [5], -0.0462; in experiment [6], -0.129; in experiment [7], 0.0557. Moreover, the composite z-score in experiment [8] is 0.132; in [9], 0.228; in experiment [10], -0.631; in experiment [11], 0.0638; in experiment [13], -0.331; in experiment [14], -0.154. Also, the composite z-score in [15] is 0.748; in experiment [16] it was 0.462; in experiment [17] it was 0.451; in experiment [18], -0.549; in experiment [19], -2.5; in experiment [20], -0.895. The z-score in experiment [2] was -0.309. Further, in [12], the composite Z-score is 0.265 (inactive).
`O=C/C=C/c1ccc(/C=C/c2ccccc2)cc1`: the composite z-score in experiment [1] was -1.48; in experiment [3], 0.0281; in [4] it was -0.858; in experiment [5] it was -0.584; in [6], -0.0585; in experiment [7], -0.0886. Besides, the composite z-score in experiment [8] is -0.489; in experiment [9], 0.2; in [10], 0.129; in experiment [11], -0.435; in experiment [13] it was -0.25; in [14] it was -0.175. Further, the composite z-score in experiment [15] is -0.147; in [16], -0.792; in experiment [17], 0.103; in experiment [18], -1.22; in experiment [19] it was 0.95; in [20] it was -0.342. For the same molecule, the z-score in experiment [2] was determined as 0.783. Moreover, the composite Z-score in experiment [12] was -0.738 (inactive).
For the molecule `C[C@H]1COC(=O)[C@H](Cc2ccccc2)NC(=O)[C@@H](C)COC(=O)[C@H](Cc2ccccc2)NC1=O`, the composite z-score in experiment [1] is 0.844; in experiment [3] it was 0.597; in experiment [4] it was 0.359; in experiment [5] it was -0.589; in experiment [6], -0.236; in experiment [7], 0.0711. In addition, the composite z-score is -0.0026 in [8]; 1 in experiment [9]; 0.856 in [10]; 0.732 in experiment [11]; -0.0377 in experiment [13]; -0.0967 in experiment [14]. For the same molecule, the composite z-score came to 0.447 in experiment [15]; 0.612 in experiment [16]; 0.275 in [17]; 1.27 in experiment [18]; 0.845 in experiment [19]; 0.892 in experiment [20]. Besides, in experiment [2], the z-score was -0.0223. Besides, in experiment [12], the composite Z-score was 0.0705 (inactive).
Take `C=C(COC)/C(=C/C[C@H](OC(C)=O)c1ccc(OCCO)cc1)c1cnc2ccccc2c1`: the composite z-score in experiment [1] is 0.5; in [3], 0.523; in [4], 0.339; in [5], 0.214; in [6] it was -0.001; in [7], 0.261. In addition, the composite z-score in [8] was 0.0107; in experiment [9], 0.458; in [10] it was 1.56; in [11], 0.0916; in experiment [13] it was 0.196; in experiment [14], -0.108. Further, the composite z-score was 0.797 in [15]; 0.193 in experiment [16]; -0.0578 in experiment [17]; 1.27 in experiment [18]; 1.24 in [19]; 1.05 in experiment [20]. For the same molecule, in experiment [2], the z-score was -0.773. Also, the composite Z-score in experiment [12] was -0.0473 (inactive).
With `C=CCN1C(=O)[C@]2(O[C@H](CCn3cc(CCO)nn3)[C@@H]([Si](C)(C)c3ccc(OC)cc3)[C@@H]2C)c2cc(NC(=O)c3ccc(OC)cc3)ccc21`, the composite z-score in experiment [1] is 1.09; in experiment [3], 0.774; in experiment [4], 0.289; in experiment [5] it was 0.336; in [6] it was -0.124; in [7], 0.166. In addition, the composite z-score in [8] was 0.188; in experiment [9], 0.573; in experiment [10], 1.19; in [11] it was 0.0645; in experiment [13] it was 0.141; in experiment [14] it was -0.044. Further, the composite z-score is 0.131 in experiment [15]; 0.514 in experiment [16]; -0.0812 in [17]; 1.3 in experiment [18]; 0.782 in experiment [19]; 1.08 in [20]. For the same molecule, the z-score in experiment [2] was -3.44. In addition, in experiment [12], the composite Z-score was -0.624 (inactive).
Consider `COc1ccc([Si](C)(C)[C@@H]2[C@@H](CC(=O)N(CCO)Cc3ccccc3)O[C@]3(C(=O)N(Cc4cccc(N5CCC5=O)c4)c4ccccc43)[C@H]2C)cc1`, for which the composite z-score in experiment [1] was 0.411; in [3], 0.571; in [4], -0.0736; in experiment [5], -0.322; in [6] it was -0.0718; in experiment [7], -0.0709. The composite z-score in experiment [8] was -0.411; in [9], 1.28; in experiment [10], 0.508; in experiment [11] it was 0.047; in experiment [13], -0.0647; in experiment [14], -0.0916. Also, the composite z-score was determined as 0.401 in [15]; 2.49 in experiment [16]; 1.95 in experiment [17]; 1.05 in experiment [18]; 0.9 in [19]; 0.902 in [20]. Also, the z-score in experiment [2] is -3.81. The composite Z-score in experiment [12] is 0.0923 (inactive).
